Reference: PMC9911399, “Two distinct binding modes provide the RNA-binding protein RbFox with extraordinary sequence specificity”
Residue numbers refer to the chain shown, from its start. Over roughly 16,000 sequences, “ka relative to ugcaugu” has its median near 0.096; the highest 2% begin near 0.35. Shown is part of a subset that was picked to be rich in the highest values.

T1: RBFOX1 RRM RbFoxmut (Fox-RRM*) (Homo sapiens, UniProt Q9NWB1 109-208, R118D;E147R;N151S;E152T)
T1 sequence: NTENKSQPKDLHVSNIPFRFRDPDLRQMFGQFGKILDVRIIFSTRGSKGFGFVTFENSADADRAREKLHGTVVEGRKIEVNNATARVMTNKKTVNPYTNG

B1: GUUCGUA (DNA:RNA)
RNA: GGGAGACCGGAAUUCAGAUUGUCCGUUCGUAUUAAAUCCCGUCGUAGCCACCA
DNA 1: CAATCTGAATTCCGGTCTCCC
DNA 2: TGGTGGCTACGACGGGATT
B2: UUCUUCA (DNA:RNA)
RNA: B1 RNA with G25U, U27C, C28U, G29U, U30C
DNA 1: CAATCTGAATTCCGGTCTCCC
DNA 2: TGGTGGCTACGACGGGATT
B3: UGCGUAU (DNA:RNA)
RNA: GGGAGACCGGAAUUCAGAUUGUCCUGCGUAUUUAAAUCCCGUCGUAGCCACCA
DNA 1: CAATCTGAATTCCGGTCTCCC
DNA 2: TGGTGGCTACGACGGGATT
B4: AUAGGAG (DNA:RNA)
RNA: B1 RNA with G25A, U27A, C28G, U30A, A31G
DNA 1: CAATCTGAATTCCGGTCTCCC
DNA 2: TGGTGGCTACGACGGGATT
B5: CAGGGCG (DNA:RNA)
RNA: B1 RNA with G25C, U26A, U27G, C28G, U30C, A31G
DNA 1: CAATCTGAATTCCGGTCTCCC
DNA 2: TGGTGGCTACGACGGGATT
B6: GAUCCAA (DNA:RNA)
RNA: B1 RNA with U26A, G29C, U30A
DNA 1: CAATCTGAATTCCGGTCTCCC
DNA 2: TGGTGGCTACGACGGGATT
B7: AGCUUUC (DNA:RNA)
RNA: B3 RNA with U25A, G28U, A30U, U31C
DNA 1: CAATCTGAATTCCGGTCTCCC
DNA 2: TGGTGGCTACGACGGGATT
B8: CGAUGCC (DNA:RNA)
RNA: B1 RNA with G25C, U26G, U27A, C28U, U30C, A31C
DNA 1: CAATCTGAATTCCGGTCTCCC
DNA 2: TGGTGGCTACGACGGGATT
B9: CGAUGCG (DNA:RNA)
RNA: B1 RNA with G25C, U26G, U27A, C28U, U30C, A31G
DNA 1: CAATCTGAATTCCGGTCTCCC
DNA 2: TGGTGGCTACGACGGGATT
B10: GAAUGCG (DNA:RNA)
RNA: B1 RNA with U26A, U27A, C28U, U30C, A31G
DNA 1: CAATCTGAATTCCGGTCTCCC
DNA 2: TGGTGGCTACGACGGGATT
B11: GGAUGCC (DNA:RNA)
RNA: B1 RNA with U26G, U27A, C28U, U30C, A31C
DNA 1: CAATCTGAATTCCGGTCTCCC
DNA 2: TGGTGGCTACGACGGGATT
B12: GAAUCCC (DNA:RNA)
RNA: B1 RNA with U26A, U27A, C28U, G29C, U30C, A31C
DNA 1: CAATCTGAATTCCGGTCTCCC
DNA 2: TGGTGGCTACGACGGGATT
B13: GAAUGCC (DNA:RNA)
RNA: B1 RNA with U26A, U27A, C28U, U30C, A31C
DNA 1: CAATCTGAATTCCGGTCTCCC
DNA 2: TGGTGGCTACGACGGGATT
B14: CUUCGUG (DNA:RNA)
RNA: B1 RNA with G25C, A31G
DNA 1: CAATCTGAATTCCGGTCTCCC
DNA 2: TGGTGGCTACGACGGGATT
B15: CACUUAC (DNA:RNA)
RNA: B3 RNA with U25C, G26A, G28U, U31C
DNA 1: CAATCTGAATTCCGGTCTCCC
DNA 2: TGGTGGCTACGACGGGATT
B16: GUAAUGA (DNA:RNA)
RNA: B1 RNA with U27A, C28A, G29U, U30G
DNA 1: CAATCTGAATTCCGGTCTCCC
DNA 2: TGGTGGCTACGACGGGATT
B17: CGAAUGA (DNA:RNA)
RNA: B3 RNA with U25C, C27A, G28A, A30G, U31A
DNA 1: CAATCTGAATTCCGGTCTCCC
DNA 2: TGGTGGCTACGACGGGATT
B18: GAUGAUU (DNA:RNA)
RNA: B1 RNA with U26A, C28G, G29A, A31U
DNA 1: CAATCTGAATTCCGGTCTCCC
DNA 2: TGGTGGCTACGACGGGATT
B19: CGUUAAA (DNA:RNA)
RNA: B1 RNA with G25C, U26G, C28U, G29A, U30A
DNA 1: CAATCTGAATTCCGGTCTCCC
DNA 2: TGGTGGCTACGACGGGATT
B20: GAAUGAU (DNA:RNA)
RNA: B1 RNA with U26A, U27A, C28U, U30A, A31U
DNA 1: CAATCTGAATTCCGGTCTCCC
DNA 2: TGGTGGCTACGACGGGATT
B21: GAAUUGA (DNA:RNA)
RNA: B1 RNA with U26A, U27A, C28U, G29U, U30G
DNA 1: CAATCTGAATTCCGGTCTCCC
DNA 2: TGGTGGCTACGACGGGATT
B22: GACCGAA (DNA:RNA)
RNA: B1 RNA with U26A, U27C, U30A
DNA 1: CAATCTGAATTCCGGTCTCCC
DNA 2: TGGTGGCTACGACGGGATT
B23: GGAAUGA (DNA:RNA)
RNA: B1 RNA with U26G, U27A, C28A, G29U, U30G
DNA 1: CAATCTGAATTCCGGTCTCCC
DNA 2: TGGTGGCTACGACGGGATT
B24: GAAAUGA (DNA:RNA)
RNA: B1 RNA with U26A, U27A, C28A, G29U, U30G
DNA 1: CAATCTGAATTCCGGTCTCCC
DNA 2: TGGTGGCTACGACGGGATT
B25: GUCCGAA (DNA:RNA)
RNA: B1 RNA with U27C, U30A
DNA 1: CAATCTGAATTCCGGTCTCCC
DNA 2: TGGTGGCTACGACGGGATT
B26: GAAUUUU (DNA:RNA)
RNA: B1 RNA with U26A, U27A, C28U, G29U, A31U
DNA 1: CAATCTGAATTCCGGTCTCCC
DNA 2: TGGTGGCTACGACGGGATT
B27: GAAUGAA (DNA:RNA)
RNA: B1 RNA with U26A, U27A, C28U, U30A
DNA 1: CAATCTGAATTCCGGTCTCCC
DNA 2: TGGTGGCTACGACGGGATT
B28: GACUAAG (DNA:RNA)
RNA: B3 RNA with U25G, G26A, G28U, U29A, U31G
DNA 1: CAATCTGAATTCCGGTCTCCC
DNA 2: TGGTGGCTACGACGGGATT
B29: CAUAAUU (DNA:RNA)
RNA: B1 RNA with G25C, U26A, C28A, G29A, A31U
DNA 1: CAATCTGAATTCCGGTCTCCC
DNA 2: TGGTGGCTACGACGGGATT
B30: AUCUAGU (DNA:RNA)
RNA: B3 RNA with U25A, G26U, G28U, U29A, A30G
DNA 1: CAATCTGAATTCCGGTCTCCC
DNA 2: TGGTGGCTACGACGGGATT
B31: UCGACUC (DNA:RNA)
RNA: B1 RNA with G25U, U26C, U27G, C28A, G29C, A31C
DNA 1: CAATCTGAATTCCGGTCTCCC
DNA 2: TGGTGGCTACGACGGGATT

Each binder was assayed against T1, RBFOX1 RRM RbFoxmut (Fox-RRM*) (assay: EMSA; HiTS-Eq, 1 nM pool, 10 min; buffer printed only for the single-RNA assays: 10 mM Tris pH 7.5, 150 mM NaCl, 3.4 mM EDTA, 0.001% NP-40, 30 C). Settings: tags: His6 N-terminal (pET28a); label: 5' 32P.
In short: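 Purified wild-type or mutant RbFox RRM at increasing concentrations was equilibrated with 1 nM of 5′-radiolabelled RNA carrying 7 randomized nucleotides for 10 min in 50 µL. Unbound RNA was separated by 8% native PAGE and sequenced. Relative association constants came from read-count changes of each RNA species compared with the control reaction, normalised to the cognate motif.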

Q: B1 was tested. Which binding signal did it give?
A: 0.155 KA relative to UGCAUGU

Q: With B2 as the binder, how does the binding signal read?
A: 0.111 KA relative to UGCAUGU

Q: How did the binding signal turn out when B3 was run?
A: 0.143 KA relative to UGCAUGU

Q: For B4, which binding signal is on record?
A: 0.097 KA relative to UGCAUGU

Q: Which binding signal does the source give for B5 here?
A: 0.123 KA relative to UGCAUGU

Q: With B6 as the binder, how does the binding signal read?
A: 0.0776 KA relative to UGCAUGU

Q: With B7 as the binder, how does the binding signal read?
A: 0.0646 KA relative to UGCAUGU

Q: With B8 as the binder, how does the binding signal read?
A: 0.206 KA relative to UGCAUGU

Q: B9 was tested. Which binding signal did it give?
A: 0.113 KA relative to UGCAUGU

Q: How did the binding signal turn out when B10 was run?
A: 0.763 KA relative to UGCAUGU

Q: B11 was tested. Which binding signal did it give?
A: 0.168 KA relative to UGCAUGU

Q: B12 was tested. Which binding signal did it give?
A: 0.0694 KA relative to UGCAUGU

Q: For B13, which binding signal is on record?
A: 0.356 KA relative to UGCAUGU

Q: For B14, which binding signal is on record?
A: 0.135 KA relative to UGCAUGU

Q: With B15 as the binder, how does the binding signal read?
A: 0.1 KA relative to UGCAUGU

Q: Which binding signal does the source give for B16 here?
A: 0.121 KA relative to UGCAUGU

Q: How did the binding signal turn out when B17 was run?
A: 1.04 KA relative to UGCAUGU

Q: Which binding signal does the source give for B18 here?
A: 0.084 KA relative to UGCAUGU

Q: B19 was tested. Which binding signal did it give?
A: 0.107 KA relative to UGCAUGU

Q: For B20, which binding signal is on record?
A: 0.641 KA relative to UGCAUGU

Q: For B21, which binding signal is on record?
A: 0.129 KA relative to UGCAUGU

Q: B22 was tested. Which binding signal did it give?
A: 0.0991 KA relative to UGCAUGU

Q: How did the binding signal turn out when B23 was run?
A: 0.772 KA relative to UGCAUGU

Q: Which binding signal does the source give for B24 here?
A: 0.0974 KA relative to UGCAUGU

Q: Which binding signal does the source give for B25 here?
A: 0.0703 KA relative to UGCAUGU

Q: Which binding signal does the source give for B26 here?
A: 0.1 KA relative to UGCAUGU

Q: For B27, which binding signal is on record?
A: 0.873 KA relative to UGCAUGU

Q: B28 was tested. Which binding signal did it give?
A: 0.101 KA relative to UGCAUGU

Q: With B29 as the binder, how does the binding signal read?
A: 0.0899 KA relative to UGCAUGU

Q: How did the binding signal turn out when B30 was run?
A: 0.14 KA relative to UGCAUGU

Q: Which binding signal does the source give for B31 here?
A: 0.0668 KA relative to UGCAUGU
